# Test results as given in publication PMC11006913.
# Assays:
# Test in all cases: PBM; 200 nM protein, PBS
# Conditions in all cases: dsDNA, one strand shown
# [1] = target: HOXB9 (Homo sapiens, UniProt P17482 171-250, T197M)
# [2] = target: HOXC9 (Homo sapiens, UniProt P31274 178-260, K195R)
# [3] = target: HOXC10 (Homo sapiens, UniProt Q9NYD6 254-340)
# [4] = target: HOXB9 (Homo sapiens, UniProt P17482 171-250)
# [5] = target: HOXC9 (Homo sapiens, UniProt P31274 178-260)
# [6] = target: HOXD13 (Homo sapiens, UniProt P35453 263-343, T313R)
# Chain of HOXD13 (Homo sapiens, UniProt P35453 263-343, T313R) (P35453 263-343 T313R): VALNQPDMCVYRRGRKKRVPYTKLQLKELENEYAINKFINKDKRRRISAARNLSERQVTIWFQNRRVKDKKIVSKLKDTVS
# [7] = target: HOXC9 (Homo sapiens, UniProt P31274 178-260, R193K)
# Chain of HOXC9 (Homo sapiens, UniProt P31274 178-260, R193K) (P31274 178-260 R193K): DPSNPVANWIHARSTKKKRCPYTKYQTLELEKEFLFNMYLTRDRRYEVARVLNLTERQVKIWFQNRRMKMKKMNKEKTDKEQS
# [8] = target: HOXD13 (Homo sapiens, UniProt P35453 263-343)
# Chain of HOXD13 (Homo sapiens, UniProt P35453 263-343) (P35453 263-343): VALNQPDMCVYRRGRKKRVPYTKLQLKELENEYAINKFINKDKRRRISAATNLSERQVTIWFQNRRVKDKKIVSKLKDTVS
# [9] = target: HOXC10 (Homo sapiens, UniProt Q9NYD6 254-340, K271E)
# Chain of HOXC10 (Homo sapiens, UniProt Q9NYD6 254-340, K271E) (Q9NYD6 254-340 K271E): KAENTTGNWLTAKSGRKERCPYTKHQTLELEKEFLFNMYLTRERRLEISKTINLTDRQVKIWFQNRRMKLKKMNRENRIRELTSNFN
# [10] = target: HOXD13 (Homo sapiens, UniProt P35453 263-343, T313A)
# Chain of HOXD13 (Homo sapiens, UniProt P35453 263-343, T313A) (P35453 263-343 T313A): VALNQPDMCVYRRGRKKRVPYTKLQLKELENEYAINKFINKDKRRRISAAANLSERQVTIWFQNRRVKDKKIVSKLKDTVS
# [11] = target: HOXB9 (Homo sapiens, UniProt P17482 171-250, R186Q)
# Chain of HOXB9 (Homo sapiens, UniProt P17482 171-250, R186Q) (P17482 171-250 R186Q): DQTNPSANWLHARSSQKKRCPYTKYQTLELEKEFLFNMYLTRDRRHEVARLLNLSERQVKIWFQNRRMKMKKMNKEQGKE
# [12] = target: HOXC9 (Homo sapiens, UniProt P31274 178-260, R222W)
# Chain of HOXC9 (Homo sapiens, UniProt P31274 178-260, R222W) (P31274 178-260 R222W): as the sequence (P31274 178-260 R193K) above, with K16R, R45W counted along it
# [13] = target: HOXB6 (Homo sapiens, UniProt P17509 132-218, K202E)
# Chain of HOXB6 (P17509 132-218 K202E): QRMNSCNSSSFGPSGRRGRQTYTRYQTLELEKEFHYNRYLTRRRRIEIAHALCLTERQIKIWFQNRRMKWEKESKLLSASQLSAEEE
# [14] = target: ALX3 (Homo sapiens, UniProt O95076 139-225, N203Q)
# Chain of ALX3 (O95076 139-225 N203Q): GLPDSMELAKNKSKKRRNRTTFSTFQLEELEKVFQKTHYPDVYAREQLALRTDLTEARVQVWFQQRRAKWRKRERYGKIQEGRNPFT
# [15] = target: HOXA2 (Homo sapiens, UniProt O43364 129-215, R185T)
# Chain of HOXA2 (Homo sapiens, UniProt O43364 129-215, R185T) (O43364 129-215 R185T): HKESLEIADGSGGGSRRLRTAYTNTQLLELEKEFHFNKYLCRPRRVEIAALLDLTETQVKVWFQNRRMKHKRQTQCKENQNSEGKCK
# [16] = target: HOXA2 (Homo sapiens, UniProt O43364 129-215, R185K)
# Chain of HOXA2 (Homo sapiens, UniProt O43364 129-215, R185K) (O43364 129-215 R185K): as the sequence (O43364 129-215 R185T) above, with T57K counted along it
# [17] = target: HOXA2 (Homo sapiens, UniProt O43364 129-215, Y150S)
# Chain of HOXA2 (Homo sapiens, UniProt O43364 129-215, Y150S) (O43364 129-215 Y150S): as the sequence (O43364 129-215 R185T) above, with Y22S, T57R counted along it
# [18] = target: HOXA2 (Homo sapiens, UniProt O43364 129-215)
# Chain of HOXA2 (Homo sapiens, UniProt O43364 129-215) (O43364 129-215): as the sequence (O43364 129-215 R185T) above, with T57R counted along it
# Chain of HOXB9 (Homo sapiens, UniProt P17482 171-250, T197M) (P17482 171-250 T197M): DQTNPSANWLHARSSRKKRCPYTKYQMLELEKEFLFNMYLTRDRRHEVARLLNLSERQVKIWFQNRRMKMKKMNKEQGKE
# Chain of HOXB9 (Homo sapiens, UniProt P17482 171-250) (P17482 171-250): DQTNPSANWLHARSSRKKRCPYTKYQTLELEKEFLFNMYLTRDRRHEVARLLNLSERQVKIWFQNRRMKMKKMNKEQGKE
# Chain of HOXC9 (Homo sapiens, UniProt P31274 178-260) (P31274 178-260): as the sequence (P31274 178-260 R193K) above, with K16R counted along it
# Chain of HOXC10 (Homo sapiens, UniProt Q9NYD6 254-340) (Q9NYD6 254-340): as the sequence (Q9NYD6 254-340 K271E) above, with E18K counted along it
# Chain of HOXC9 (Homo sapiens, UniProt P31274 178-260, K195R) (P31274 178-260 K195R): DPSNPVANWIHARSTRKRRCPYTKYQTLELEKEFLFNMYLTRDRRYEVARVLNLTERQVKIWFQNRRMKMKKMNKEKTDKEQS
Sequence,binding signal [1],binding signal [2],binding signal [3],binding signal [4],binding signal [5],binding signal [6],binding signal [7],binding signal [8],binding signal [9],binding signal [10],binding signal [11],binding signal [12],binding signal [13],binding signal [14],binding signal [15],binding signal [16],binding signal [17],binding signal [18]
CTCGTAAA,"9.72 upbm affinity estimate (log intensity, higher = more binding, comparable within an allelic series)","12.6 upbm affinity estimate (log intensity, higher = more binding, comparable within an allelic series)","12.6 upbm affinity estimate (log intensity, higher = more binding, comparable within an allelic series)","12 upbm affinity estimate (log intensity, higher = more binding, comparable within an allelic series)","12.9 upbm affinity estimate (log intensity, higher = more binding, comparable within an allelic series)","11.3 upbm affinity estimate (log intensity, higher = more binding, comparable within an allelic series)","12.7 upbm affinity estimate (log intensity, higher = more binding, comparable within an allelic series)","12.7 upbm affinity estimate (log intensity, higher = more binding, comparable within an allelic series)","11.9 upbm affinity estimate (log intensity, higher = more binding, comparable within an allelic series)","12.6 upbm affinity estimate (log intensity, higher = more binding, comparable within an allelic series)","11.4 upbm affinity estimate (log intensity, higher = more binding, comparable within an allelic series)","11.1 upbm affinity estimate (log intensity, higher = more binding, comparable within an allelic series)",–,–,–,–,–,–
CATAAAAA,"9.93 upbm affinity estimate (log intensity, higher = more binding, comparable within an allelic series)","12.8 upbm affinity estimate (log intensity, higher = more binding, comparable within an allelic series)","12.6 upbm affinity estimate (log intensity, higher = more binding, comparable within an allelic series)","12.4 upbm affinity estimate (log intensity, higher = more binding, comparable within an allelic series)","13 upbm affinity estimate (log intensity, higher = more binding, comparable within an allelic series)","10.7 upbm affinity estimate (log intensity, higher = more binding, comparable within an allelic series)","13 upbm affinity estimate (log intensity, higher = more binding, comparable within an allelic series)","11.8 upbm affinity estimate (log intensity, higher = more binding, comparable within an allelic series)","12 upbm affinity estimate (log intensity, higher = more binding, comparable within an allelic series)","11.6 upbm affinity estimate (log intensity, higher = more binding, comparable within an allelic series)","12 upbm affinity estimate (log intensity, higher = more binding, comparable within an allelic series)","11.4 upbm affinity estimate (log intensity, higher = more binding, comparable within an allelic series)",–,–,–,–,–,–
CTAATAAA,"9.76 upbm affinity estimate (log intensity, higher = more binding, comparable within an allelic series)","12.5 upbm affinity estimate (log intensity, higher = more binding, comparable within an allelic series)","12.5 upbm affinity estimate (log intensity, higher = more binding, comparable within an allelic series)","11.9 upbm affinity estimate (log intensity, higher = more binding, comparable within an allelic series)","12.7 upbm affinity estimate (log intensity, higher = more binding, comparable within an allelic series)","11.2 upbm affinity estimate (log intensity, higher = more binding, comparable within an allelic series)","12.6 upbm affinity estimate (log intensity, higher = more binding, comparable within an allelic series)","12.3 upbm affinity estimate (log intensity, higher = more binding, comparable within an allelic series)","11.9 upbm affinity estimate (log intensity, higher = more binding, comparable within an allelic series)","12.1 upbm affinity estimate (log intensity, higher = more binding, comparable within an allelic series)","11.6 upbm affinity estimate (log intensity, higher = more binding, comparable within an allelic series)","11.1 upbm affinity estimate (log intensity, higher = more binding, comparable within an allelic series)",–,–,–,–,–,–
ATAATAAT,"9.97 upbm affinity estimate (log intensity, higher = more binding, comparable within an allelic series)","12.6 upbm affinity estimate (log intensity, higher = more binding, comparable within an allelic series)",–,–,–,–,–,–,–,–,–,–,"10 upbm affinity estimate (log intensity, higher = more binding, comparable within an allelic series)","8.6 upbm affinity estimate (log intensity, higher = more binding, comparable within an allelic series)",–,–,–,–
CTATAAAA,"9.77 upbm affinity estimate (log intensity, higher = more binding, comparable within an allelic series)","12.8 upbm affinity estimate (log intensity, higher = more binding, comparable within an allelic series)","12.4 upbm affinity estimate (log intensity, higher = more binding, comparable within an allelic series)","12.2 upbm affinity estimate (log intensity, higher = more binding, comparable within an allelic series)","12.9 upbm affinity estimate (log intensity, higher = more binding, comparable within an allelic series)","11.1 upbm affinity estimate (log intensity, higher = more binding, comparable within an allelic series)","12.8 upbm affinity estimate (log intensity, higher = more binding, comparable within an allelic series)","12.4 upbm affinity estimate (log intensity, higher = more binding, comparable within an allelic series)","11.7 upbm affinity estimate (log intensity, higher = more binding, comparable within an allelic series)","12.2 upbm affinity estimate (log intensity, higher = more binding, comparable within an allelic series)","11.9 upbm affinity estimate (log intensity, higher = more binding, comparable within an allelic series)","11.4 upbm affinity estimate (log intensity, higher = more binding, comparable within an allelic series)",–,–,–,–,–,–
CGCCACCG,"8.56 upbm affinity estimate (log intensity, higher = more binding, comparable within an allelic series)","9.67 upbm affinity estimate (log intensity, higher = more binding, comparable within an allelic series)",–,"8.3 upbm affinity estimate (log intensity, higher = more binding, comparable within an allelic series)","9.81 upbm affinity estimate (log intensity, higher = more binding, comparable within an allelic series)","9.57 upbm affinity estimate (log intensity, higher = more binding, comparable within an allelic series)","9.64 upbm affinity estimate (log intensity, higher = more binding, comparable within an allelic series)","9.56 upbm affinity estimate (log intensity, higher = more binding, comparable within an allelic series)",–,"9.65 upbm affinity estimate (log intensity, higher = more binding, comparable within an allelic series)","8.46 upbm affinity estimate (log intensity, higher = more binding, comparable within an allelic series)","9.73 upbm affinity estimate (log intensity, higher = more binding, comparable within an allelic series)",–,–,"7.25 upbm affinity estimate (log intensity, higher = more binding, comparable within an allelic series)","10.5 upbm affinity estimate (log intensity, higher = more binding, comparable within an allelic series)","10.7 upbm affinity estimate (log intensity, higher = more binding, comparable within an allelic series)","7.41 upbm affinity estimate (log intensity, higher = more binding, comparable within an allelic series)"
CATTAAAA,"9.91 upbm affinity estimate (log intensity, higher = more binding, comparable within an allelic series)","12.6 upbm affinity estimate (log intensity, higher = more binding, comparable within an allelic series)","12.1 upbm affinity estimate (log intensity, higher = more binding, comparable within an allelic series)","12 upbm affinity estimate (log intensity, higher = more binding, comparable within an allelic series)","12.7 upbm affinity estimate (log intensity, higher = more binding, comparable within an allelic series)",–,"12.6 upbm affinity estimate (log intensity, higher = more binding, comparable within an allelic series)",–,"11.8 upbm affinity estimate (log intensity, higher = more binding, comparable within an allelic series)","11.6 upbm affinity estimate (log intensity, higher = more binding, comparable within an allelic series)","11.7 upbm affinity estimate (log intensity, higher = more binding, comparable within an allelic series)","11 upbm affinity estimate (log intensity, higher = more binding, comparable within an allelic series)",–,–,–,–,–,–
